The values below come from PubChem BioAssay (NCATS).

SMILES strings stand for the structures. Results filed as inconclusive are left out. Active and inactive are the calls of the source. Calls follow the shape of the dose curve; as a rule, active = well fitted cell-killing curve with a large enough effect; inconclusive = small, poorly fitted or top-dose-only effect, or effect the other way; inactive = no such curve, though single readings can be large or run the other way. Non-standard residues stand in square brackets, D forms with d. Residues, ends and D or L forms follow the SMILES beside them. *: point of attachment. Nva = CCC[C@H](N)C(=O)O; Cbz = O=C(OCc1ccccc1)*
Potency is read from the fitted curve at half-maximal effect.

The nature of the assay: qHTS of pediatric cancer cell lines to identify multiple opportunities for drug repurposing: Confirmatory screen for Rh30 cells (AID 1347126). Also: nearly all actives have a fitted effect of over 55% in size. The following applies: Rh30 rhabdomyosarcoma cell viability; series mostly up to 45.9 µM. Summed up: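 Viability after 48 h compound treatment at 37C, 500-1,000 cells/well, read as ATP luminescence with CellTiter-Glo. Primary screens used 11-point (MIPE, 0.78 nM-46 µM) or 8-point (NPC, 0.59 nM-46 µM) final concentrations; follow-up screens used 11-point dilutions.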
Background: qHTS replaces the single test concentration by a dilution series.
Turning to `COc1ccc(S(=O)(=O)Nc2cccnc2Nc2ccc(O)cc2)cc1`, the Potency entry is “inactive”.

As for `COc1ccc(C=Cc2cc(OC)c(OC)c(OC)c2)cc1NC(=O)[C@H](N)CO`, the Potency is 0.928 µM (active).

Take `C[C@@H](Oc1ccc2[nH]nc(C=Cc3cnn(CCO)c3)c2c1)c1c(Cl)cncc1Cl`: the Potency was 4.14 µM (active).

Take `Cc1ccc([N+](=O)[O-])cc1S(=O)(=O)N(C)N=Cc1cnc2ccc(Br)cn12`: the Potency was 4.65 µM (active).

`CNC(=O)Nc1ccc(-c2nc(N3CC4CCC(C3)O4)c3cnn(C4CCC5(CC4)OCCO5)c3n2)cc1`: the Potency is 0.329 µM (active).

Take `Nc1nc2c(c(=O)[nH]1)N(C=O)[C@H](CNc1ccc(C(=O)N[C@@H](CCC(=O)O)C(=O)O)cc1)CN2`: the Potency result was “inactive”.

As to `C[C@H](NCc1ccc2c(c1)nc(NC(=O)c1ccc(-c3cn[nH]c3)s1)n2CCc1ccccc1)C(C)(C)C`, the Potency is 4.14 µM (active).

For the compound `CCC[C@@H](C=O)NC(=O)[C@H](CC(C)C)NC(=O)[C@H](CC(C)C)NC(=O)OCc1ccccc1` (Cbz-Leu-Leu-[Nva]-aldehyde), the Potency was 4.14 µM (active).

As for `COC(=O)[C@@H]1[C@H]2C[C@@H]3c4[nH]c5ccccc5c4CCN3C[C@@H]2CC[C@@H]1O`, the Potency result is “inactive”.

For `C=Cc1c(C)c2cc3nc(cc4[nH]c(cc5nc(cc1[nH]2)C(C)=C5CCC(=O)O)c(CCC(=O)OC)c4C)[C@@]1(C)C3=CC=C(C(=O)OC)[C@H]1C(=O)OC`, the Potency result is “inactive”.

As for `FC(F)c1nc2ccccc2n1-c1nc(N2CCOCC2)nc(N2CCOCC2)n1`, the Potency is 1.65 µM (active).

Turning to `CC(C)(N)c1ccc(-c2nc3ccccc3nc2-c2ccccc2)cc1`, the Potency entry was “inactive”.
